Experimental findings from PubChem BioAssay are described below.

Activity calls are given as the source filed them. Unless noted, no rule for the calls is given here.

The test system of assay [1] is XIP peptide (Xip251-270) binding. Nature of the assay: XIP fragment 251-270 binding compounds – biochemical, small-molecule microarray, fluorescence 635/667 nm, 0.1 µg/mL protein, primary screen (AID 1182). The settings on record: fluorescent protein binding, 635 nm, higher = more signal, called active from +8 up or from −8 down.
The test system of a further assay is XIP peptide (Xip251-270). Nature of the assay: compounds binding XIP fragment 251-270 – biochemical, small-molecule microarray, fluorescence 635/667 nm, 0.5 µg/mL protein, primary screen (AID 1183). The settings on record: fluorescence 635 nm, higher = more signal.
Assay [2] is described as follows: blood-stage malaria parasite viability loss – strain 3D7, DAPI fluorescence, 100 nL, primary screen (AID 1184).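 Also: parasites grown inside human red blood cells in medium with human serum.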 The settings on record: P. falciparum 3D7 growth, 3 d, higher = more signal.
For assay [3], the target named is Homeobox protein Hox-A13 (Mus musculus) (UniProt Q62424). Nature of the assay: disruptors of Hoxa13 oligonucleotide interaction – biochemical, fluorescence polarization, labeled oligonucleotide, primary screen (AID 1185). The settings on record: Hoxa13:DNA binding, 15 min, higher = more signal, called active from +8 up or from −8 down.
Assay [4] can be described thus: blockers of DNA damage checkpoint Chk1 activation – imaging, HeLa, hydroxyurea, phospho-Chk1 antibody, percent positive cells, primary screen (AID 1186). The settings on record: hydroxyurea-induced phospho-Chk1 immunofluorescence imaging, higher = more signal.
A short description of assay [5]: blockers of DNA damage checkpoint Chk1 activation – imaging, HeLa, hydroxyurea, phospho-Chk1 nuclear intensity, primary screen (AID 1187). The settings on record: hydroxyurea-induced phospho-Chk1 immunofluorescence imaging, higher = more signal.

Homeobox protein Hox-A13 (Mus musculus), sequence (Q62424 whole entry, looked up): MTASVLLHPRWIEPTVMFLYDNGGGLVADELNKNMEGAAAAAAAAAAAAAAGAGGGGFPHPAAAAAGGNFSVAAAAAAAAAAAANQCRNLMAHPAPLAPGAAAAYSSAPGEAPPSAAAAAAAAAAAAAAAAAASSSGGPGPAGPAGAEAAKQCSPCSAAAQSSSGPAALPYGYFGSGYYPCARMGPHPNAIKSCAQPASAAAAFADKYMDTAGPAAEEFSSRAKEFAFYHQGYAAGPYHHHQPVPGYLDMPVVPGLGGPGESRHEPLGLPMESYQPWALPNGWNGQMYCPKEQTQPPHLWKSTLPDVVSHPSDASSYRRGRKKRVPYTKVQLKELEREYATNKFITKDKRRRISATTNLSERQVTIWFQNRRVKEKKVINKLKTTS

Turning to `COc1ccc([Si](C)(C)[C@H]2[C@H](CCO)O[C@@]3(C(=O)N(Cc4ccc(N5CCOC5=O)cc4)c4ccccc43)[C@@H]2C)cc1`, the composite z-score in assay [1] is 0.782 (inactive); in the assay with XIP peptide (Xip251-270), 0.666. Further, the z-score was -2.76 in assay [2], -2.76 (inactive) in assay [3], -0.73 (inactive) in assay [4] and -0.713 (inactive) in assay [5].
Take `C=CCC(OC(C)=O)[C@@H]1[C@@H](N(Cc2cc3ccccc3o2)C(=O)Cc2ccc(OC)cc2)c2cc(OCCCO)ccc2N1C(=O)Cc1ccc(OC)cc1` (stereo partly specified): the composite z-score in assay [1] was 0.394 (inactive); in the assay with XIP peptide (Xip251-270), -0.503. The z-score in assay [2] was -1.96; in assay [3], -2.81 (inactive); in assay [4], 0.954 (inactive); in assay [5], 0.799 (inactive).
For `C#CCN([C@H](/C=C/C1CC1)[C@@H](O)Cc1ccccc1)[C@@H](Cc1ccccc1)C(=O)OC`, the figures for the composite z-score (in assay [1]; with XIP peptide (Xip251-270)) were 0.17 (inactive) and -0.205, respectively. Further, the z-score in assay [2] is -0.752; in assay [3], -4.57 (inactive); in assay [4] it was -0.587 (inactive); in assay [5] it was -0.959 (inactive).
Take `CC#CCO[Si](C#CCCCCCC)(C(C)C)C(C)C`: the values for the composite z-score (in assay [1]; in the assay with XIP peptide (Xip251-270)) were -0.0884 (inactive) and 0.938, respectively. Besides, the z-score was -1.23 in assay [2], -2 (inactive) in assay [3], -0.156 (inactive) in assay [4] and 0.0743 (inactive) in assay [5].
With `C[N+](C)(C)CCCCCCNC(=O)[C@H]1C[C@H]2C(=O)NCC(=O)N2[C@H]1c1cccc(OCCO)c1`, the composite z-score in assay [1] was 1.32 (inactive); in the assay on XIP peptide (Xip251-270) it was 0.695. For the same compound, the z-score is 0.138 in assay [2], -3.97 (inactive) in assay [3], 0.145 (inactive) in assay [4] and 0.136 (inactive) in assay [5].
In the case of `C=CC[C@]1(C(=O)NCCCOC)N=C(c2ccc(OCCCO)cc2)O[C@H]1c1ccccc1`, the composite z-score in assay [1] is 0.227 (inactive); in the assay on XIP peptide (Xip251-270) it was 0.659. For the same compound, the z-score in assay [2] is -0.67; in assay [3], -6.7 (inactive); in assay [4], -0.132 (inactive); in assay [5] it was 0.0245 (inactive).
With `[N-]=[N+]=NCc1ccccc1C[C@]1(C(=O)N2CCOCC2)N=C(c2ccc(OCCCO)cc2)O[C@H]1c1ccccc1CN=[N+]=[N-]`, the composite z-score in assay [1] is 0.158 (inactive); with XIP peptide (Xip251-270), 0.733. In addition, the z-score in assay [2] was -2.28; in assay [3], 0.116 (inactive); in assay [4], -0.597 (inactive); in assay [5] it was -0.736 (inactive).
As to `Cc1c(-c2ccc(-c3ccc(Cl)c(Cl)c3)o2)nc(-c2ccccc2)c2c1CO[Si]2(C(C)C)C(C)C`, the values for the composite z-score (in assay [1]; in the assay on XIP peptide (Xip251-270)) were 0.401 (inactive) and 0.761, respectively. In addition, the z-score in assay [2] was 0.962; in assay [3], -1.48 (inactive); in assay [4], 0.0151 (inactive); in assay [5] it was -0.0709 (inactive).
Turning to `CCCCN1CC=CC23O[C@@H]4/C=C\CCC(C)OC(=O)C4[C@H]2C(=O)N(C(C)CO)[C@@H]3C1=O` (stereo partly specified), the composite z-score is 1.02 (inactive) in assay [1] and -0.369 in the assay with XIP peptide (Xip251-270). Besides, the z-score in assay [2] was 0.105; in assay [3] it was -5.78 (inactive); in assay [4], 0.479 (inactive); in assay [5], 0.632 (inactive).
As to `CCC(CC)C(O)C1C=CC2C(=O)N(C)C(=O)C2N1N1CCCCC1` (stereo unspecified), the composite z-score in assay [1] is 0.865 (inactive); with XIP peptide (Xip251-270) it was 0.708. For the same compound, the z-score in assay [2] is 0.907; in assay [3] it was -6.35 (inactive); in assay [4], 0.687 (inactive); in assay [5], 0.562 (inactive).
Consider `CN(C)CCCC[C@@H]1NC(=O)[C@H]2C[C@@H](C(=O)NCc3ccc(F)cc3)[C@@H](c3ccc(O)cc3)N2C1=O`, for which the composite z-score in assay [1] is 2.07 (inactive); with XIP peptide (Xip251-270) it was 0.934. Further, the z-score in assay [2] was -0.057; in assay [3], -1.36 (inactive); in assay [4] it was 0.806 (inactive); in assay [5] it was 1.32 (inactive).
As for `COCCOC(=O)N1C(=O)[C@@]2(c3cc(C#CC4(O)CCCCCC4)ccc31)[C@H](C(=O)N1CCc3cc(OC)c(OC)cc3C1)[C@H]1C(=O)O[C@H](c3ccccc3)[C@H](c3ccccc3)N1[C@@H]2c1ccc(O)cc1`, the results for the composite z-score (in assay [1]; in the assay with XIP peptide (Xip251-270)) were 0.424 (inactive) and 0.762, respectively. Moreover, the z-score is -1.72 in assay [2], -0.363 (inactive) in assay [3], 0.25 (inactive) in assay [4] and 0.81 (inactive) in assay [5].
For the compound `C=CC[C@@]1(C(=O)N(C)C)N=C(c2ccc(OCCCO)cc2)O[C@@H]1c1ccccc1`, the composite z-score in assay [1] was 0.98 (inactive); with XIP peptide (Xip251-270), 0.425. The z-score is -0.76 in assay [2], -6.79 (inactive) in assay [3], 0.343 (inactive) in assay [4] and 0.0811 (inactive) in assay [5].
For `Cc1ccccc1C(O)C1C=CC2C(=O)N(c3ccccc3)C(=O)C2N1Nc1ccccc1F` (stereo unspecified), the composite z-score in assay [1] was 1.5 (inactive); with XIP peptide (Xip251-270) it was 0.646. For the same compound, the z-score in assay [2] was 0.907; in assay [3], -2.9 (inactive); in assay [4], 1.27 (inactive); in assay [5], 1.11 (inactive).
As to `COC(=O)[C@@]1(Cc2ccccc2)[C@@H]2[C@@H](CC(=O)[C@H]2CC(=O)C(=O)N(C)C)CN1C(=O)c1ccccc1`, the composite z-score was -0.282 (inactive) in assay [1] and -0.0913 in the assay on XIP peptide (Xip251-270). The z-score was -1.23 in assay [2], -4.98 (inactive) in assay [3], 0.273 (inactive) in assay [4] and 0.082 (inactive) in assay [5].
For `COC(=O)[C@@]1(Cc2ccc(F)cc2)[C@H]2c3cc(C(=O)N(C)C)n(CCN4CCOCC4)c3C[C@H]2CN1C(=O)c1ccccc1`, the composite z-score is 0.673 (inactive) in assay [1] and 0.811 in the assay with XIP peptide (Xip251-270). Further, the z-score in assay [2] was -1.45; in assay [3], -6.83 (inactive); in assay [4], -0.366 (inactive); in assay [5], -0.245 (inactive).
Take `CCOC(=O)C1=C(C(=O)OCC)N(S(=O)(=O)CC[Si](C)(C)C)[C@H](c2ccccc2)CC1`: the composite z-score in assay [1] is -0.177 (inactive); in the assay on XIP peptide (Xip251-270) it was 0.201. Further, the z-score in assay [2] is -1.81; in assay [3], -2.79 (inactive); in assay [4], -0.184 (inactive); in assay [5], -0.535 (inactive).
`O=C1O[C@H](c2ccccc2)[C@H](c2ccccc2)N2[C@H]1[C@@H](C(=O)N1CCN(c3ncccn3)CC1)[C@]1(C(=O)Nc3ccccc31)[C@H]2c1ccc(O)cc1`: the composite z-score is 0.0016 (inactive) in assay [1] and 0.458 with XIP peptide (Xip251-270). The z-score in assay [2] was -0.976; in assay [3], -1.2 (inactive); in assay [4], 0.746 (inactive); in assay [5], 1.46 (inactive).
On to `COCCOC(=O)N1C(=O)[C@@]2(c3cc(C#CCCO)ccc31)[C@H](c1ccc(O)cc1)N1[C@H](c3ccccc3)[C@H](c3ccccc3)OC(=O)[C@H]1[C@@H]2C(=O)N1CCc2cc(OC)c(OC)cc2C1`, for which the composite z-score in assay [1] is 0.0404 (inactive); in the assay with XIP peptide (Xip251-270) it was 0.786. Also, the z-score in assay [2] was -0.0976; in assay [3] it was -1.97 (inactive); in assay [4], -0.0202 (inactive); in assay [5], 0.0613 (inactive).
`C=C(CCCC)C(=O)CC[C@H](OC(=O)c1cccnc1)c1ccc(CO)o1`: the composite z-score in assay [1] was 0.437 (inactive); with XIP peptide (Xip251-270), 0.769. Besides, the z-score in assay [2] is -0.198; in assay [3], -5.27 (inactive); in assay [4], 0.242 (inactive); in assay [5], 0.136 (inactive).
In the case of `O=C1c2ccccc2[C@@]2(Cc3ccccc3N(Cc3ccccc3)C2=O)[C@H](c2ccc(CO)cc2)N1Cc1ccccc1`, the composite z-score in assay [1] is -0.348 (inactive); in the assay on XIP peptide (Xip251-270), -0.283. In addition, the z-score in assay [2] was 1.37; in assay [3], -0.928 (inactive); in assay [4], 0.306 (inactive); in assay [5] it was 0.435 (inactive).
